According to PubChem BioAssay (NCATS):
Inconclusive results are not listed. The source made the active and inactive calls. Unless noted, calls come from the whole dose curve; as a rule, active = well fitted curve in the direction sought with a large enough effect; inconclusive = small, poorly fitted or top-dose-only effect, or another doubt; inactive = no such curve, though single readings can be large; an effect the other way counts as inactive or inconclusive.

Legend:
[1] = qHTS assay for measurement of the activity of small molecule inhibitors on Zika virus induced Caspase-3 activity in human iPSC derived neural progenitor cells (hNPCs) (AID 1224857); conditions: hNPCs ZIKV-induced caspase-3/7, Caspase-Glo luminescence, 6 h; series mostly up to 45.7 µM; note: nearly all actives have a fitted effect of over 65% in size
Summary of the method: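 Caspase-3/7 induction by a 6-hour ZIKV infection was quantified with a luminescent Caspase-Glo 3/7 reagent incubated 30 minutes at room temperature. Compounds were preincubated with hNPCs for 1 hour; inhibition was calculated against uninfected and infected control wells.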

[2] = qHTS assay for measurement of the activity of small molecule inhibitors on Zika virus induced Caspase-3 activity in human astrocytoma cells (AID 1224859); conditions: SNB-19 ZIKV-induced caspase-3/7, luminescence, 6 h; series mostly up to 45.7 µM
Summary of the method: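 In SNB-19 cells plated at 250 cells/well and grown 16-20 h, compounds were applied 1 h before ZIKV (2 FFU/cell). Six hours later caspase-3/7 luminescence was recorded.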

[3] = qHTS assay to identify small molecule inhibitors of chordoma cells - UCH-1 (AID 1259355); conditions: UCH-1 chordoma viability, CellTiter-Glo, 48 h, combination, with auranofin plus four topoisomerase inhibitors; series mostly up to 46.1 µM; note: nearly all actives have a fitted effect of over 55% in size; note: potency is the fitted concentration of half-maximal effect
Summary of the method: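 Seed 800 cells per well; incubate overnight at 37 C, 5% CO2. Add test compounds (15 concentrations), then the auranofin–topoisomerase-agent combination. Incubate 48hr, add CellTiter-Glo, wait 30min, read luminescence.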

[4] = qHTS assay to identify small molecule inhibitors of chordoma cells - UCH-2 (AID 1259356); conditions: UCH-2 chordoma viability, CellTiter-Glo ATP luminescence, 48 h; series mostly up to 46.1 µM
[5] = P-glycoprotein substrates identified in KB-8-5-11 adenocarcinoma cell line, qHTS therapeutic library screen (AID 1346987); conditions: KB-8-5-11 (P-gp overexpressing) viability, CellTiter-Glo, 72 h; series mostly up to 44.5 µM; note: nearly all actives have a fitted effect of over 65% in size; note: potency is the fitted concentration of half-maximal effect
Summary of the method: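 KB-8-5-11, a colchicine-selected P-gp-overexpressing KB-3-1 subline, was grown without colchicine for the assay. Cells were seeded at 500 cells/well, dosed in concentration-response and incubated 72 h at 37 degree C, 5% CO2. Viability was read by CellTiter-Glo luminescence.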

[6] = target: Atrial natriuretic peptide receptor 1 (Homo sapiens) (UniProt P16066); test: Natriuretic polypeptide receptor (hNpr1) antagonism - Pilot screen (AID 1347049; calls by dose curve;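 note: agonist-evoked cGMP luminescence read 20 min after hNppA addition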); conditions: hNpr1 cells, antagonist mode cGMP read-out; series mostly up to 57.5 µM
Summary of the method: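 Readout is cGMP-driven firefly luciferase luminescence in HEK293 cells carrying hNpr1 and a PDE5-domain GloSensor, read before and 20 min after 0.1 nM hNppA stimulation. Cells had 2% substrate reagent for 2 h and test compound for 30 min.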

[7] = target: Atrial natriuretic peptide receptor 2 (Homo sapiens) (UniProt P20594); test: Natriuretic polypeptide receptor (hNpr2) antagonism - Pilot subtype selectivity assay (AID 1347050; calls by dose curve); conditions: NPR2-expressing cells, cGMP antagonist-mode read-out; series mostly up to 38.3 µM
Summary of the method: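 Pilot selectivity screen against hNpr2: HEK293 cGMP-sensor cells are treated with LOPAC1280 compounds, then with hNppC peptide at 1 nM final. The cGMP-driven luminescence change over 20 min at room temperature is the read-out.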

[8] = NS1 protein of Zika virus - qHTS assay to identify small molecule inhibitors in human HEK 293 cells (AID 1347053); conditions: HEK293 ZIKV MR766 infection, NS1 TR-FRET, 24 h; series mostly up to 46.1 µM; note: nearly all actives have a fitted effect of over 55% in size
Summary of the method: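 HEK 293 cells, seeded 20 h at 37 C, were pretreated with compound 1 h, then infected with ZIKV MR766 (MOI = 0.5) for 24 h. NS1 was read by TR-FRET with two anti-NS1 antibodies, normalized to uninfected and infected wells.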

[9] = target: Tyrosine-protein phosphatase non-receptor type substrate 1 (Homo sapiens) + Leukocyte surface antigen CD47 (Homo sapiens) (UniProt P78324+Q08722); test: CD47-SIRPalpha protein protein interaction - LANCE assay qHTS validation (AID 1347057; active = well fitted curve in the direction sought with a large enough effect in the signal ratio, with a control signal flat, not every such curve was filed as active; the % refers to the signal ratio); conditions: Recombinant CD47-His / biotin-SIRPalpha, TR-FRET ratio; series mostly up to 38.3 µM
Summary of the method: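 First, His-tagged CD47 and Eu-labelled anti-His antibody met the compound for 30 min; next, site-specifically biotinylated SIRPalpha was added for 30 min; finally streptavidin-APC was added before reading the TR-FRET ratio.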

[10] = Natriuretic polypeptide receptor (hNpr1) antagonism - Pilot counterscreen GloSensor control cell line (AID 1347045; calls by dose curve); conditions: HEK293 cGMP GloSensor cells, SNP-stimulated luminescence, 20 min; series mostly up to 38.3 µM
Summary of the method: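 HEK293 cGMP GloSensor cells preloaded 2 h with 2% GloSensor reagent, then compound 30 min before baseline luminescence read. Stimulated with 50 uM sodium nitroprusside, 20 min at room temperature, then read again; counterscreen for Npr1 antagonism.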

Measured: Potency

Chain of Tyrosine-protein phosphatase non-receptor type substrate 1 (Homo sapiens) + Leukocyte surface antigen CD47 (Homo sapiens) (P78324 whole entry, looked up): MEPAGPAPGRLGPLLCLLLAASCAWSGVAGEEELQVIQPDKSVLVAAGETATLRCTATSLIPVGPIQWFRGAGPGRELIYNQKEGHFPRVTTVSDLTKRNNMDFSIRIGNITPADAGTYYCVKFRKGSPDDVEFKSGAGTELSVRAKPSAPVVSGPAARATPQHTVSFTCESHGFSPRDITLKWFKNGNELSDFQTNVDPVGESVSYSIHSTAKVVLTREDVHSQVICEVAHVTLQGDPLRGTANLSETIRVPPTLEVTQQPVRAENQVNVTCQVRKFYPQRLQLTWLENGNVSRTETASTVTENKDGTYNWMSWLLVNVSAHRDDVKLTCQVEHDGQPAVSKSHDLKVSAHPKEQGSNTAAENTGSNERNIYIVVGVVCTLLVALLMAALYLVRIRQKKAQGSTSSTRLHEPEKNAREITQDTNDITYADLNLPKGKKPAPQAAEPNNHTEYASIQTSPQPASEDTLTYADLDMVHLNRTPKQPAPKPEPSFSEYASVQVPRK
Chain of Tyrosine-protein phosphatase non-receptor type substrate 1 (Homo sapiens) + Leukocyte surface antigen CD47 (Homo sapiens) (Q08722 whole entry, looked up): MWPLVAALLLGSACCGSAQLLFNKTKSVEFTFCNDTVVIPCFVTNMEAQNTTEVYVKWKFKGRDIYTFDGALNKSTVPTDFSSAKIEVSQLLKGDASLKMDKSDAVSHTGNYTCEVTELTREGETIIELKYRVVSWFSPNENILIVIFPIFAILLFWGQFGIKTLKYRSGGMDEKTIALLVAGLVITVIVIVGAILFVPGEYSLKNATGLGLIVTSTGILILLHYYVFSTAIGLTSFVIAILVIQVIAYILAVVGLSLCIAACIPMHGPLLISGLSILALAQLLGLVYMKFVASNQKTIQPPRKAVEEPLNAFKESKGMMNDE
Chain of Atrial natriuretic peptide receptor 1 (Homo sapiens) (P16066 whole entry, looked up): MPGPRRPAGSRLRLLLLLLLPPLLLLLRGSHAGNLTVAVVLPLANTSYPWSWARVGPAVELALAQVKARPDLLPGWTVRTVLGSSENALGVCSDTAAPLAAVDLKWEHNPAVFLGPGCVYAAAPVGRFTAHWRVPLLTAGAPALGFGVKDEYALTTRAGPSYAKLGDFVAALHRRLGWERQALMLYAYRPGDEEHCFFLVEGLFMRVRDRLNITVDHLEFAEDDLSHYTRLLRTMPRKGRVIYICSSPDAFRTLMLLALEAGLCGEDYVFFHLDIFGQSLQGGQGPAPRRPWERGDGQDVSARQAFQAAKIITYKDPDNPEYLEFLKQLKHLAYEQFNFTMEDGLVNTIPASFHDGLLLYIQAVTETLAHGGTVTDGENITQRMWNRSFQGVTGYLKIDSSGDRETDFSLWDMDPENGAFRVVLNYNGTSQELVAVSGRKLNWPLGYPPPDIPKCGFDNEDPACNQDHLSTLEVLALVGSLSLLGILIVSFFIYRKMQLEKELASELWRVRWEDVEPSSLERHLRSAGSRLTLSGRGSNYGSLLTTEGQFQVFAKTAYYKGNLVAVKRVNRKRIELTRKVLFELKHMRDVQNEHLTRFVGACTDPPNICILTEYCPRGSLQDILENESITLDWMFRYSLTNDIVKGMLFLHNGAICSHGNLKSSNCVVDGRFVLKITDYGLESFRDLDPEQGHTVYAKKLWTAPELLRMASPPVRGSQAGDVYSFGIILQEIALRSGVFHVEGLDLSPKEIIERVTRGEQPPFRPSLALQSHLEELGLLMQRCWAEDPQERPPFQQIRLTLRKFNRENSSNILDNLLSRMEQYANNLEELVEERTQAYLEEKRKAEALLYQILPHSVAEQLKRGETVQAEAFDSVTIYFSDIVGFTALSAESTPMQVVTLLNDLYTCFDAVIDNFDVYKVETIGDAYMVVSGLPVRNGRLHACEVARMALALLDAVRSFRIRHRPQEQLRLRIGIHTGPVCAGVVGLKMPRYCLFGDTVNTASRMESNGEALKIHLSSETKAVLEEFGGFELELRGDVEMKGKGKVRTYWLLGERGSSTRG
Chain of Atrial natriuretic peptide receptor 2 (Homo sapiens) (P20594 whole entry, looked up): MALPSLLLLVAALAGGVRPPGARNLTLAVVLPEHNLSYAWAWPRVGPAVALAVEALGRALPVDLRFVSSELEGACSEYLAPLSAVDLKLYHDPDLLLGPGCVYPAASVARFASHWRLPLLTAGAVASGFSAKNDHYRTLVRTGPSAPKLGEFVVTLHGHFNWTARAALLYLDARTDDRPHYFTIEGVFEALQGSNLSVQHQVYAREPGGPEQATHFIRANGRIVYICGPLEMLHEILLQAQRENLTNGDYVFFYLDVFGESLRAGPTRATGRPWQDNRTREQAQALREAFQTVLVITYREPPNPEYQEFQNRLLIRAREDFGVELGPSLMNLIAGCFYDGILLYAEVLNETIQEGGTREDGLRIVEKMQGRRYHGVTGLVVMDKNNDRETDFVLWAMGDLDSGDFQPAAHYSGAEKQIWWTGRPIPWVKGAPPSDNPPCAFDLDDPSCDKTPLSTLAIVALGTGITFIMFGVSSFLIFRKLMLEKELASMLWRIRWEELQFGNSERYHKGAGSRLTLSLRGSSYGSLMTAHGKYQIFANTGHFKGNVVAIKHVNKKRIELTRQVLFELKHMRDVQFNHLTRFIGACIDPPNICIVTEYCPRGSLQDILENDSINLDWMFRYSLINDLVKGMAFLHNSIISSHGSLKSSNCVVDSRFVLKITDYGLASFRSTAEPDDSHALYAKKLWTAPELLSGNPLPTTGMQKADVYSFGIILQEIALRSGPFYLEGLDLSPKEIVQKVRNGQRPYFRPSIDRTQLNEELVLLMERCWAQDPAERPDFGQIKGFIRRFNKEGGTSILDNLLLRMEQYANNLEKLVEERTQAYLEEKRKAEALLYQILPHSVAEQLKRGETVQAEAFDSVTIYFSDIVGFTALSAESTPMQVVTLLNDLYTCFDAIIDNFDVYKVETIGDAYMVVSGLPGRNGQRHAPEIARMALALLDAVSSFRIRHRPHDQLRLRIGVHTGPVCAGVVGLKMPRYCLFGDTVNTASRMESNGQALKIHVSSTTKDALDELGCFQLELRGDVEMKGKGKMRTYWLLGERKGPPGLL

CC1(C)CCC(NC(=O)[C@@H](N)CCC(=O)O)CC1
not listed: [10]
inactive: all other assays above

C[C@]12CC[C@@H]3c4ccc(O)cc4CC[C@H]3[C@@H]1CC[C@@H]2O
active: [5] 6.51 µM
not listed: [9] | [10]
inactive: all other assays above

COc1cc(C(=S)N2CCOCC2)cc(OC)c1OC
inactive: [1] | [2] | [3] | [4] | [5] | [8]

CCCCCCc1ccc(O)cc1O
inactive: [1] | [2] | [3] | [4] | [5] | [8]

C[n+]1c2cc(N)ccc2cc2ccc(N)cc21 (tested in a mixture with another compound)
active: [3] 15.8 µM
inactive: [1] | [2]

O=C(OCCOCCO)c1ccccc1Nc1cccc(C(F)(F)F)c1
inactive: [1] | [2] | [3] | [4] | [5] | [8]

CCCCN1CCCC1C(=O)Nc1c(C)cc(C)cc1C (centres undefined)
inactive: [1] | [2] | [3] | [4] | [5] | [8]

O=C(OCC(O)CO)c1ccccc1Nc1ccnc2cc(Cl)ccc12 (centres undefined)
inactive: [1] | [2] | [3] | [4]

CCN(CC)CCNC(=O)COc1ccc(Cl)cc1
inactive: [1] | [2] | [3] | [4] | [5] | [8]

CCCCCC=CCC=CCCCCCCCC(=O)OCC
inactive: [1] | [2] | [3] | [4] | [5] | [8]

O=C(CCN1CCC(c2ccccc2)C1)c1ccc2c(c1)OCCO2 (centres undefined)
inactive: [1] | [2] | [3] | [4] | [5] | [8]

CCN1CCCC1=O
inactive: [1] | [2] | [3] | [4] | [5] | [8]

N[C@H](CO)C(=O)O
inactive: all assays above

CCN(CC)CCOC(=O)C(c1ccccc1)C1CCCCC1 (centres undefined)
inactive: [1] | [2] | [3] | [4] | [5] | [8]

CCC(NC(C)C)C(O)c1ccc(O)c(O)c1 (centres undefined)
inactive: all assays above

CN(C/C=C/c1ccccc1)Cc1cccc2ccccc12
inactive: [1] | [2] | [3] | [4] | [5] | [8]

C[C@@H]1CN(CCCn2c3ccccc3c3ccccc32)C[C@H](C)N1
inactive: [1] | [2] | [3] | [4]
active: [5] 14.6 µM

C[C@]12CC[C@@H]3c4ccc(O)cc4CC[C@H]3[C@@H]1C[C@@H](O)[C@@H]2O
inactive: [1] | [2] | [3] | [4] | [5] | [8]

CCCCCCCCCCCCCCCC[N+](C)(C)CC
inactive: [1] | [2] | [3]

C[C@]12CCC(=O)C=C1[C@@H]1C[C@@H]1[C@H]1[C@@H]3[C@@H]4C[C@@H]4[C@@]4(CCC(=O)O4)[C@@]3(C)CC[C@@H]12
inactive: [1] | [2] | [3] | [4] | [8]
active: [5] 4.11 µM

CCN(CC)CCOc1ccc(C(O)(Cc2ccc(Cl)cc2)c2ccc(C)cc2)cc1 (centres undefined)
inactive: [1] | [2] | [3]

CC(C)N=C(N)/N=C(\N)Nc1ccc(Cl)cc1
inactive: [1] | [2] | [3] | [4] | [5] | [8]

C1CCc2nnnn2CC1
inactive: all assays above

Oc1ccc(Cl)c2cccnc12
inactive: [1] | [2] | [3] | [4] | [5]

C[C@@H]1C(=O)NC2=Nc3cccc(Cl)c3CN21
active: [5] 0.82 µM
inactive: all other assays above

CC(C)COC(=O)OCN1C(=O)CN(CCN2CC(=O)N(COC(=O)OCC(C)C)C(=O)C2)CC1=O
inactive: all assays above

CC(=O)O[C@H]1C[C@@H]2CC[C@@H]3[C@H](CC[C@@]4(C)[C@H]3C[C@H]([N+]3(C)CCCCC3)[C@@H]4OC(C)=O)[C@@]2(C)C[C@@H]1[N+]1(C)CCCCC1
inactive: all assays above

C[N+]1(CCCCC[N+]2(C)CCCC2)CCCC1
not listed: [6]
inactive: all other assays above

CC(=O)Oc1ccc2c(c1)CC[C@@H]1[C@@H]2CC[C@]2(C)[C@@H](O)CC[C@@H]12
inactive: [1] | [2] | [3] | [4] | [8]
active: [5] 5.17 µM

CCCCCCCCCCOCC(O)CN (centres undefined)
inactive: [1] | [2] | [3] | [4] | [5]

CN(C(=O)CN(CCO)CC(=O)N(C)C(C)(C)Cc1ccccc1)C(C)(C)Cc1ccccc1
inactive: [1] | [2] | [3] | [4]

COc1cc(C=C2CCC/C(=C\c3ccc(O)c(OC)c3)C2=O)ccc1O
inactive: [1] | [2] | [4]
active: [3] 31.6 µM | [5] 25.9 µM

CN1CCCC(CC2c3ccccc3Sc3ccccc32)C1 (centres undefined)
inactive: [1] | [2] | [3] | [4]

O=C(O)c1cc2cc(Cc3cccnc3)ccc2o1
inactive: all assays above

N[C@@H](Cc1cnc[nH]1)C(=O)O
inactive: all assays above

Nc1cc(Cl)c(NC2=NCCN2)c(Cl)c1
inactive: all assays above

Cc1cc(N)c2cc(NC(=O)Nc3ccc4nc(C)cc(N)c4c3)ccc2n1
inactive: [1] | [2] | [3] | [4] | [5] | [8]

COc1cccc(OC)c1C(=O)N[C@@H]1C(=O)N2[C@@H]1SC(C)(C)[C@@H]2C(=O)O
inactive: [1] | [2] | [3] | [4] | [8]

Nc1ccc(C(=O)O)cc1
inactive: [1] | [2] | [3] | [4] | [8]

O=C(O)CCCCC(=O)O
inactive: [1] | [2] | [3] | [4] | [5] | [8]

CC(CCc1ccccc1)NCC(O)c1ccc(O)c(C(N)=O)c1 (centres undefined)
not listed: [5] | [10]
inactive: all other assays above

COC1=CC(=O)C[C@@H](C)[C@]12Oc1c(Cl)c(OC)cc(OC)c1C2=O
inactive: [1] | [2] | [3] | [4] | [8]

Cc1c(C)n(Cc2ccccc2)c2ccc(C(=O)OCCN(C)C)cc12
active: [5] 23.1 µM
inactive: [1] | [2] | [3] | [4] | [8]

CC(=O)Nc1c(I)cc(I)c(C(=O)O)c1I
inactive: [1] | [2] | [3] | [4] | [5] | [8]

CN1C(CCl)Nc2cc(Cl)c(S(N)(=O)=O)cc2S1(=O)=O (centres undefined)
inactive: [1] | [2] | [3] | [4] | [8]

CC(C)C[C@H]1C(=O)N2CCC[C@H]2[C@]2(O)O[C@](NC(=O)[C@@H]3C=C4c5cccc6[nH]c(Br)c(c56)C[C@H]4N(C)C3)(C(C)C)C(=O)N12
inactive: [1] | [2] | [3] | [4] | [6] | [7]

CC(C)(Oc1ccc(Cl)cc1)C(=O)O
inactive: [1] | [2] | [3] | [4] | [8]

Cc1c(C(N)=O)cc([N+](=O)[O-])cc1[N+](=O)[O-]
inactive: [1] | [2] | [3] | [4] | [5] | [8]

c1ccc(CNCCNCc2ccccc2)cc1
inactive: [1] | [2] | [3] | [4] | [5] | [8]

Cc1ccc(O)c2ncccc12
inactive: [1] | [2] | [3] | [4] | [5] | [8]

COc1cc2c(cc1OC)C(=O)C(CC1CCN(Cc3ccccc3)CC1)C2 (centres undefined)
active: [5] 8.2 µM
inactive: [1] | [2] | [3] | [4] | [8]

CN1CCC(=C2c3ccccc3Sc3ccccc32)CC1
active: [5] 9.2 µM
inactive: [1] | [2] | [3] | [4] | [8]

NC(=O)CC[C@@H]1NC(=O)[C@H](Cc2ccccc2)NC(=O)[C@H](Cc2ccc(O)cc2)NC(=O)CCSSC[C@@H](C(=O)N2CCC[C@H]2C(=O)N[C@@H](CCCN=C(N)N)C(=O)NCC(N)=O)NC(=O)[C@H](CC(N)=O)NC1=O
inactive: [1] | [2] | [3] | [4] | [8]

CCCCC1=NC2(CCCC2)C(=O)N1Cc1ccc(-c2ccccc2-c2nn[nH]n2)cc1
inactive: [1] | [2] | [3] | [4] | [8]
